Data as given in PubChem BioAssay (NCI).
Compounds without any hit were thinned out: in the full panel of roughly 83,000, 20% have a hit.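 Compound tested at a single concentration for 48 hours in 96-well plates; a percent growth value below 10 was scored as active.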 Values without a mark were called inactive. Activity calls are given as the source filed them.

Test system: IGROV1 ovarian
Experiment: NCI-60 one-dose screen, 48 h (100 = growth as untreated, 0 = no growth, -100 = all killed)
Settings: 10 µM unless noted

Row | Structure (SMILES) | growth
1 | CC1CC(=O)C2=C(C1)Nc1ccc(Br)cc1CC2c1c[nH]c2ccc(Br)cc12 (stereo not drawn) | 32.9%
2 | CC(C)(C)Nc1nc2c(OCCc3ccccc3)cccn2c1-c1cccc(Oc2ccccc2)c1 | 34%
3 | CCCC/C(=C\c1ccc(O)c(O)c1)C(=O)NC(Cc1ccccc1)C(=O)C(=O)NCCc1ccc(OC)cc1 (stereo not drawn) | 96.8%
4 | COC(=O)c1cccc(NC2=C(Cl)C(=O)c3nc(C)ccc3C2=O)c1 | -58.1% (active)
5 | NC1CC2(CCN(c3cnc(C(=O)Nc4cc(F)cc5cccnc45)cn3)CC2)C1 | 64.8%
6 | COC(=O)c1ccc(NC2=C(Cl)C(=O)c3nc(C)ccc3C2=O)cc1 | 41.4%
7 | CC(Nc1c(C#N)cnc2ccc(-c3cncc(-c4n[nH]c(=O)o4)c3)cc12)c1ccccc1 (stereo not drawn) | -20% (active)
8 | CC(=O)OC[C@]12CC[C@@H](C(=O)/C=C/c3cccnc3)[C@@H]1[C@H]1CC[C@@H]3[C@@]4(C)CC[C@H](OC(C)=O)C(C)(C)[C@@H]4CC[C@@]3(C)[C@]1(C)CC2 | -12.9% (active)
9 | CC(O)c1cccc(/C(N)=N/C(N)=N/c2nc3ccccc3s2)c1 (stereo not drawn) | 92.5%
10 | CC(C)=CCC[C@](C)(O)[C@H]1CC[C@]2(C)[C@@H]1CC[C@@H]1[C@@]3(C)CC[C@H](N)C(C)(C)[C@@H]3CC[C@]12C | 93.3%
11 | Cc1ccc2c(n1)C(=O)C(Cl)=C(Nc1cccc(C)c1C)C2=O | -58.4% (active)
12 | C[C@]12CC[C@H]3[C@@H](CC=C4C[C@@H](O)CC[C@@]43C)[C@@H]1CC[C@@H]2[C@](C)(O)CCc1cccnc1 | 81.3%
13 | CN1CCN(c2ccc(Nc3nc(NCCCNS(=O)(=O)c4ccc(C(F)(F)F)cc4)c4sccc4n3)cc2)CC1 | -6.63% (active)
14 | Cc1ccc2c(n1)C(=O)C(Cl)=C(Nc1cccc(C(F)(F)F)c1)C2=O | -57.4% (active)
15 | O=C(CN1CCN(c2cc(=O)[nH]c3ccc(F)cc23)CC1)N(c1ccccc1)c1ccccc1 | 99.8%
16 | Cc1[nH]c(C(=O)Nc2ccc(C(N)=O)cc2N2CCOC(C)C2)c(Cl)c1Cl (stereo not drawn) | 92.2%
17 | CC1(C)CC[C@]2(C(=O)O)CC[C@]3(C)C(=CC[C@@H]4[C@@]5(C)CC[C@H](NOCCCN)C(C)(C)[C@@H]5CC[C@]43C)[C@@H]2C1 | 99.3%
18 | Cc1ccc2c(n1)C(=O)C(Cl)=C(Nc1ccc(C#N)cc1)C2=O | 68.4%
19 | CC(=O)Nc1nc(C)c(-c2csc(Nc3ccccc3)n2)s1 | -9.74% (active)
20 | O=C(/C=C/c1cccc(F)c1)c1cccc(OCCCCOc2cccc(C(=O)/C=C/c3cccc(F)c3)c2)c1 | 103%
21 | O=S(=O)(NCCCNc1nccc(-c2[nH]c(-c3ccccc3)nc2-c2ccc(F)c(O)c2)n1)c1ccc(C(F)(F)F)cc1 | 63.1%
22 | O=C(CCCCCCNC(=O)C(O)(O)C(F)(F)F)Nc1ncc(-c2ccccc2)s1 | -23.5% (active)
23 | CN(C)c1ccc(/C=N/Nc2nc(N/N=C/c3ccc(N(C)C)cc3)nc(N3CCCCC3)n2)cc1 | 93.8%
24 | NC1[C@H]2CN(c3cnc(C(=O)Nc4cc(F)cc5cccnc45)cn3)C[C@@H]12 (stereo partly drawn) | 29.4%
25 | Clc1cccc(/C=N/Nc2nc(N/N=C/c3cccc(Cl)c3)nc(N3CCCCC3)n2)c1 | 105%
26 | CC(Nc1ncnc2ccc(-c3cnc4cnccn34)cc12)c1ccccc1 (stereo not drawn) | 5.93% (active)
27 | CN1CCN(c2ccc(Nc3nc(NCCNC(=O)c4ccccc4)c4sccc4n3)cc2)CC1 | 87.9%
28 | O=C(CSc1nc2ccccc2c(=O)n1-c1ccccc1)N/N=C/c1ccc(Oc2ccc(Cl)cc2)cc1 | 49.1%
